Among the test systems are HCT-15 colon; HT29 colon; SNB-75 CNS; SNB-19 CNS; U251 CNS; PC-3 prostate; SK-MEL-5 melanoma; UACC-62 melanoma; LOX IMVI melanoma; SK-MEL-28 melanoma; SK-MEL-2 melanoma; EKVX NSCLC; SN12C renal; UO-31 renal; TK-10 renal; ACHN renal; CAKI-1 renal; A498 renal; CCRF-CEM leukemia; MOLT-4 leukemia.
Common to all, as to test: NCI-60 one-dose screen, 48 h (100 = growth as untreated, 0 = no growth, -100 = all killed)
What all share (settings): 10 µM unless noted

Compounds without any hit were thinned out: in the full panel of roughly 83,000, 20% have a hit.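 How to read the values: 0–100, growth inhibition (40 = 60% inhibited); 0, no net growth; -100 to 0, cell death (-40 = 40% of starting cells died; -100 = all dead).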 Values without a mark were called inactive. Active and inactive are the calls of the source. How the source made its calls: active means growth percent below 10; inactive means the rest.

Consider `O=C(CSc1oc(-c2ccccc2)nc1S(=O)(=O)c1ccccc1)Nc1ccc(F)cc1`, for which the growth in the assay with HCT-15 colon was 73.7%; with HT29 colon, 91.7%; in the assay on SNB-75 CNS it was 87.8%; in the assay on SNB-19 CNS, 93.5%; in the assay on U251 CNS it was 93.8%; with PC-3 prostate, 52.7%. Further, the growth in the assay with SK-MEL-5 melanoma is 78.8%; in the assay with UACC-62 melanoma, 66.4%; in the assay on LOX IMVI melanoma it was 94%; in the assay on SK-MEL-28 melanoma, 98.4%; with SK-MEL-2 melanoma, 87.6%; in the assay on EKVX NSCLC, 78.2%. The growth was 89% in the assay on SN12C renal; 76.8% in the assay with UO-31 renal; 91.8% in the assay on TK-10 renal; 80.2% in the assay on ACHN renal; 73.1% with CAKI-1 renal; 82.6% with A498 renal. Besides, the growth in the assay with CCRF-CEM leukemia is 84.7%; with MOLT-4 leukemia it was 73.3%.
On to `COC(=O)C1Cc2ccccc2CN1C(=O)c1ccc2c(c1)Cc1ccccc1-2` (stereo not given), for which the growth with HCT-15 colon was 22.4% [50 µM]; in the assay with HT29 colon, 23.1% [50 µM]; in the assay with SNB-75 CNS, 60.8% [50 µM]; in the assay with SNB-19 CNS it was 43.7% [50 µM]; in the assay with U251 CNS, 32.3% [50 µM]; in the assay on PC-3 prostate, 21.2% [50 µM]. For the same compound, the growth was -39.9% [50 µM] (active) in the assay on SK-MEL-5 melanoma; 33.3% [50 µM] in the assay with UACC-62 melanoma; 35.8% [50 µM] in the assay with LOX IMVI melanoma; 47.8% [50 µM] in the assay on SK-MEL-28 melanoma; 47.4% [50 µM] in the assay on SK-MEL-2 melanoma; 24.5% [50 µM] in the assay on EKVX NSCLC. Moreover, the growth in the assay with SN12C renal was 38.5% [50 µM]; in the assay on UO-31 renal, 13.9% [50 µM]; with TK-10 renal, 52.2% [50 µM]; with ACHN renal, 43.3% [50 µM]; in the assay on CAKI-1 renal, 28.7% [50 µM]; with A498 renal, 27.3% [50 µM]. Besides, the values for the growth in the assay with CCRF-CEM leukemia and with MOLT-4 leukemia were 32.1% [50 µM] and 21.9% [50 µM], respectively.
Take `O=S(=O)(Nc1ccc(F)cc1F)c1ccc(-c2cnc(C3CC3)o2)cc1`: the growth with HCT-15 colon was 23.7%; in the assay on HT29 colon, 14%; in the assay on SNB-75 CNS it was -13.1% (active); with SNB-19 CNS it was 46.5%; in the assay with U251 CNS, 26.6%; in the assay on PC-3 prostate, 42.5%. Besides, the growth is 6.16% (active) in the assay with SK-MEL-5 melanoma; 27.4% with UACC-62 melanoma; 41.5% in the assay with LOX IMVI melanoma; 63.5% in the assay with SK-MEL-28 melanoma; 36.7% in the assay with SK-MEL-2 melanoma; 41.1% in the assay with EKVX NSCLC. The growth is 42.9% with SN12C renal; 40% in the assay on UO-31 renal; 67.2% in the assay with TK-10 renal; 38.5% with ACHN renal; 25% with CAKI-1 renal; -3.02% (active) in the assay on A498 renal. Besides, the growth was 19.3% in the assay with CCRF-CEM leukemia and 28.3% in the assay on MOLT-4 leukemia.
As for `Cc1cc(N2CCN(CC(=O)Nc3ccc4c(ccn4C)c3)CC2)nc(N2CCCCCC2)n1`, the growth with HCT-15 colon is 79%; in the assay with HT29 colon it was 56.9%; in the assay on SNB-75 CNS, 90.1%; in the assay on SNB-19 CNS, 89.1%; with U251 CNS, 85.9%; in the assay on PC-3 prostate, 82.8%. The growth in the assay on SK-MEL-5 melanoma is 92.1%; in the assay on UACC-62 melanoma, 84.3%; in the assay on LOX IMVI melanoma it was 92.8%; in the assay on SK-MEL-28 melanoma it was 96.9%; in the assay with SK-MEL-2 melanoma, 92.1%; in the assay with EKVX NSCLC it was 86.2%. Further, the growth with SN12C renal is 98%; in the assay with UO-31 renal it was 67.1%; in the assay on TK-10 renal it was 87.2%; with ACHN renal, 88.4%; in the assay on CAKI-1 renal, 84.6%; in the assay on A498 renal, 46.3%. Moreover, the growth is 35.3% in the assay with CCRF-CEM leukemia and 85.3% in the assay on MOLT-4 leukemia.
With `O=C(Nn1c2c(sc1=NC1CC1)C(=O)c1ccccc1C2=O)c1cc2ccc1CCc1ccc(cc1)CC2`, the growth was 2.79% (active) in the assay with HCT-15 colon; 108% with HT29 colon; -10.4% (active) in the assay with SNB-75 CNS; 33.7% in the assay with SNB-19 CNS; 32.6% in the assay with U251 CNS; 30.7% in the assay on PC-3 prostate. The growth with SK-MEL-5 melanoma was -77.6% (active); in the assay with UACC-62 melanoma it was -12.4% (active); in the assay with LOX IMVI melanoma, 0.512% (active); with SK-MEL-28 melanoma it was 40.2%; with SK-MEL-2 melanoma, 49.5%; in the assay on EKVX NSCLC, 67.5%. In addition, the growth in the assay with SN12C renal is 30.9%; in the assay with UO-31 renal, 21.5%; with TK-10 renal, 115%; in the assay on ACHN renal, 25.6%; with CAKI-1 renal, 30.8%; in the assay with A498 renal, 89.4%. Besides, the growth was 22.6% with CCRF-CEM leukemia and 8.53% (active) in the assay with MOLT-4 leukemia.
Regarding `Cc1ccc(Nn2c(SCC(=O)Nc3nc(-c4ccccc4)cs3)nc(C)c2C)cc1`, the growth in the assay on HCT-15 colon is 67.2%; with HT29 colon it was 56.1%; in the assay on SNB-75 CNS, 24.4%; with SNB-19 CNS, 74.3%; in the assay on U251 CNS, 49.3%; with PC-3 prostate, 71.8%. The growth in the assay on SK-MEL-5 melanoma is -66.7% (active); in the assay on UACC-62 melanoma it was 51.8%; with LOX IMVI melanoma it was 51.9%; in the assay with SK-MEL-28 melanoma, 82.8%; in the assay with SK-MEL-2 melanoma, 81.4%; with EKVX NSCLC it was 49.7%. Besides, the growth was 64.3% with SN12C renal; 51.6% in the assay with UO-31 renal; 72.7% in the assay with TK-10 renal; 60.9% in the assay with ACHN renal; 53.6% with CAKI-1 renal; 92.5% with A498 renal. Besides, the figures for the growth in the assay with CCRF-CEM leukemia and in the assay on MOLT-4 leukemia were 57.7% and 54.7%, respectively.
Turning to `NNc1nc(-c2cccnc2)nc2c1sc(=S)n2-c1ccccc1`, the growth in the assay on HCT-15 colon is 96.3%; with HT29 colon, 90.3%; in the assay with SNB-75 CNS, 87.4%; in the assay with SNB-19 CNS, 113%; with U251 CNS it was 90.6%; with PC-3 prostate, 72.6%. Moreover, the growth was 98.4% in the assay on SK-MEL-5 melanoma; 108% in the assay on UACC-62 melanoma; 86.7% in the assay on LOX IMVI melanoma; 119% with SK-MEL-28 melanoma; 68% in the assay on SK-MEL-2 melanoma; 95.1% in the assay with EKVX NSCLC. Moreover, the growth is 102% in the assay on SN12C renal; 79.3% in the assay with UO-31 renal; 83.6% in the assay on TK-10 renal; 106% in the assay on ACHN renal; 97.9% in the assay on CAKI-1 renal; 124% with A498 renal. For the same compound, the growth was 90.5% with CCRF-CEM leukemia and 86% with MOLT-4 leukemia.

The values above are taken from PubChem BioAssay (NCI).
